Sampled rows, rich in hits. Any-hit rate of the full collection: about 5.2%.
NadD inh: blocks S. aureus nicotinate mononucleotide adenylyltransferase | purified NadD enzyme, colorimetric absorbance read-out | inhibition, % at 20 µM | 360,000 tested, 0.78% active | AID 602399; in the data active = inhibition above about 26%
SMARCA2 activ: increases SMARCA2 function in MMTV reporter cells; MG213 cells, MMTV-luciferase reporter, dexamethasone, overnight; 370,000 tested, 1% active; AID 652017; activation, % at 9.1 µM; in the data active = activation above about 7.8%;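 note: 0% = vehicle wells and 100% = reference activator wells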
Vif inh: inhibitors of HIV Vif. inhibition, % at 7.49 µM. 340,000 tested, 0.35% active. HEK293T cells, Vif self-association by quenched fluorescence, imaging, 24 h; in the data active = inhibition above about 50%, passing the limit was not always enough; inconclusive = no clear call, values can overlap the other calls; inactive = below about 31%
NR3A LBD binder: NR3A (human) ligand-binding domain modulation | 340,000 tested, 2.5% active | NR3A LBD differential scanning fluorimetry, Tm shift; 0% = protein alone, 100% = glycine-bound protein | AID 1259313 | Tm shift relative to glycine control, % at 25 µM;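 active = melting temperature shift of at least 10% of the positive control shift, at one fixed dose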
SKN-1 inh: C. elegans SKN-1 inhibition; 360,000 tested, 0.49% active; inhibition, % at 21.8 µM; C. elegans VP596 Pgst-4::GFP/RFP ratio, acrylamide-induced, 24 h;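 active = interference check ratio from 0.5 to 1.5 plus GFP to RFP signal ratio inhibition reaching or exceeding a fixed threshold, cut at about 30% in these data, passing the limit was not always enough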
esBAF inh: inhibitors of esBAF chromatin remodeling in mouse ES cells; reporter increase, % at 12.5 µM; Bmi1-luciferase knock-in reporter, 24 h; 100% = twice the neutral-well signal; 350,000 tested, 2% active; in the data active = activation above about 40%; inconclusive = no clear call, values can overlap the other calls;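 note: 0% = median of the plate's neutral control wells and 100% = double that signal; a rise in the Bmi1 reporter signal indicates esBAF inhibition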
* hit, by the source's call; ? = inconclusive; . = no result given; ! = not active in a repeat.

SMILES | NadD inh | SMARCA2 activ | Vif inh | NR3A LBD binder | SKN-1 inh | esBAF inh
CN1c2ccc(C#Cc3cccnc3)cc2[C@@H]2[C@@H](CCN2S(=O)(=O)c2cccc(F)c2)[C@H]1CO | . | . | . | . | . | 7.4
COc1ccc(C(=O)Nc2ccc(NC(=O)c3cccs3)cc2)cc1Cl | 15.7 | -0.6 | -2.8 | 33.6* | -0.5 | 7.7
COc1ccc(C2CC(c3ccccc3Br)=NN2c2ccc(S(N)(=O)=O)cc2)cc1 (centres undefined) | 7.1 | -2.7 | 6.6 | 14.3* | 1.3 | -8.6
O=c1c2cc(N3CCOCC3)ccc2[nH]c(=S)n1Cc1cccc(Cl)c1 | 7.6 | -0.4 | -0.2 | 31.0* | -5.6 | 2.1
C[C@@H]1CN([C@H](C)CO)C(=O)Cc2cc(NS(=O)(=O)c3ccccc3)ccc2O[C@@H]1CN(C)S(=O)(=O)c1ccc(F)cc1 | . | . | . | . | . | 0.3
O=[N+]([O-])c1ccc(O)c(N=Cc2sc3ccccc3c2O)c1 | 7.6 | -2.0 | 1.8 | 15.9* | 17.7 | .
Cc1cc2oc(C(=O)Nc3nonc3C)c(C)c2cc1Cl | 8.6 | -0.2 | -1.3 | -4.6 | 14.2 | 43.8*
O=C(Nc1cccc(F)c1)Nc1ccc2c(c1)OCO2 | -1.6 | 1.7 | -5.0 | 36.6* | -0.8 | 49.6*
Cc1cccc(N(CC(=O)NC2CCCC2)C(=O)c2nsc(Cl)c2Cl)c1C | -7.5 | -2.7 | 1.5 | 1.5 | 11.0 | .
COc1ccc(NC(=S)N2CCN(C/C=C/c3ccccc3)CC2)cc1OC | 2.1 | -0.1 | 64.6* | 1.1 | 0.5 | 2.2
CC(O)(c1ccccc1)c1nc(-c2cccc(C(F)(F)F)c2)cs1 (centres undefined) | -6.8 | -2.2 | . | . | 1.3 | -11.1
CC1(c2nnc(-c3ccc(Cl)cc3)o2)CC(c2ccncc2)=NO1 (centres undefined) | -10.9 | 0.1 | 1.0 | 4.5 | -3.5 | 5.8
CCn1c(C)c(C)c2cc(C(=O)N3CCCC3)ccc21 | -3.3 | -1.7 | 1.9 | 1.2 | 58.1 | 2.2
Cc1nc(NCCNC(=O)c2ccco2)c2c(C)c(C)sc2n1 | -1.7 | 2.0 | -0.7 | 13.9* | 1.8 | .
CC[C@]12c3[nH]c4cc(-c5ccco5)ccc4c3CCN1C(=O)[C@@H](CC(=O)NC/C=C(\C)CCC=C(C)C)C[C@@H]2C(=O)N1CCN(C(=O)C2CC2)CC1 | 7.8 | -4.7 | 13.1 | -1.1 | 9.8 | 0.0
Cc1nc(NC(=O)C(C)Oc2cccc(Cl)c2)sc1C(=O)N(C)C (centres undefined) | -0.2 | -1.9 | 52.4* | -2.9 | 13.1 | .
CCCN1[C@H](C(=O)N2CCOCC2)[C@@H](CO)[C@@H]2Cn3c(ccc(-c4ccccc4)c3=O)[C@@H]21 | . | . | . | . | . | -1.0
COc1cccc(CNC(=O)[C@@H]2CCCN2C(=O)[C@H]2CCCCN2S(=O)(=O)c2ccc(OC)c(C)c2)c1 | -2.5 | -4.9 | . | . | 15.3 | .
Nc1c(NCCN2CCOCC2)c2ccccc2oc1=O | 0.2 | 0.6 | -3.5 | -0.7 | -0.5 | -6.6
O=C(O)[C@@H]1[C@H]2C[C@H]3c4[nH]c5ccccc5c4CCN3C[C@@H]2CC[C@@H]1O | 16.0 | 6.5 | -0.2 | 0.6 | 26.5 | -8.8
COc1cc(NC(=O)CSc2nnc3n2C(C)(C)Cc2ccccc2-3)cc(OC)c1 | -1.2 | 0.4 | -11.9 | 1.6 | -4.2 | 5.1
CCCNC(=O)N1C[C@@H](C)[C@@H](OC)CN(C)C(=O)c2ccc(NS(C)(=O)=O)cc2OC[C@H]1C | . | . | . | . | . | 4.2
Clc1ccc(Nc2ncnc3c2cnn3-c2ccccc2)cc1 | -2.6 | 0.3 | -5.2 | 1.7 | 37.5* | 84.8*
CN(C)c1ccc(S(=O)(=O)NCC(=O)OCC(=O)Nc2cc(Cl)cc(Cl)c2)cc1[N+](=O)[O-] | -7.9 | 0.5 | -0.5 | 17.8* | -1.6 | -8.7
Cn1c(=O)c(C(=O)NCc2ccccc2)c(O)c2ccccc21 | -8.1 | 1.4 | -1.9 | 2.9 | 1.7 | 45.3*
SMILES | NadD inh | SMARCA2 activ | Vif inh | NR3A LBD binder | SKN-1 inh | esBAF inh
COc1ccc(NC(=O)N(C)C[C@@H]2Oc3ccc(N(C)C)cc3CC(=O)N([C@H](C)CO)C[C@@H]2C)cc1 | . | . | . | . | . | 1.2
C[C@H]1CN([C@@H](C)CO)C(=O)Cc2cc(NC(=O)C3CC3)ccc2O[C@H]1CN(C)S(=O)(=O)c1cccs1 | . | . | . | . | . | -4.7
Cc1cc(=O)c2ccccc2s1 | 0.9 | 3.5 | 1.1 | -2.5 | 7.2 | -0.9
CCOC(=O)/C(=N\Nc1ccc(OC)cc1)c1csc(Nc2ccccc2)n1 | 7.6 | 7.8* | 8.8 | 1.4 | 9.2 | .
Cc1ccc(C(=O)Nc2ccccc2C(=O)NC(C(=O)O)C(C)C)cc1 (centres undefined) | 1.6 | 2.6 | 3.8 | 0.3 | 18.8 | 31.2*!
CN(C)CCCNC(=O)C[C@H]1CC[C@H](NS(=O)(=O)c2ccc(F)cc2)[C@H](CO)O1 | . | . | . | . | . | -6.7
O=C(C[C@H]1CC[C@H]2[C@@H](COC[C@H](O)CN2C(=O)Nc2ccc(F)cc2)O1)NC1Cc2ccccc2C1 | . | . | . | . | . | 8.4
CC(=O)Nc1ccc(C(=O)OCC(=O)NC(=O)NC(C)(C)C)cc1 | -1.2 | -1.7 | -3.0 | 0.2 | 44.9* | 3.0
COc1ccccc1NS(=O)(=O)c1cc(NC(=O)c2ccc(Cl)nc2)ccc1Cl | 3.8 | -7.7 | -11.7 | 16.1* | 14.2 | -12.0
O=c1c2cc(N3CCOCC3)ccc2[nH]c(=S)n1Cc1ccco1 | 13.9 | -0.4 | 5.6 | -4.0 | -5.8 | 6.2
O=C(Nc1ccc(S(=O)(=O)N2CCCC2)cc1)c1ccc(F)cc1 | 3.5 | -0.6 | 17.0 | 4.2 | 13.7 | -4.7
Cc1ccc(-c2cn(-c3ccccc3F)c(=S)[nH]2)cc1 | -1.7 | 0.3 | -5.7 | -1.5 | 12.4 | 46.7*
Cc1ccc(C)c(-c2cc(C(=O)NNC(=S)NCC(C)C)c3ccccc3n2)c1 | -0.4 | -0.6 | 8.1 | 12.2* | 0.1 | .
NS(=O)(=O)c1ccc(NC(=O)CSc2nnc(Cc3cccs3)n2-c2ccccc2)cc1 | 2.1 | -1.3 | 23.1 | 10.3* | 6.1 | 3.9
CS(=O)(=O)Nc1nnc(Cc2ccccc2)s1 | -3.3 | 1.6 | 9.0 | 11.0* | -2.0 | -2.8
CCn1c(CC(=O)Nc2ccccc2)nnc1SCC(=O)Nc1nnc(C)s1 | -0.1 | -0.6 | 67.5* | -0.7 | 3.1 | -4.0
C[C@H]1CN([C@@H](C)CO)S(=O)(=O)c2ccc(C3=CCCCC3)cc2O[C@H]1CN(C)C(=O)CN(C)C | . | . | . | . | . | -19.2
Cc1ccc(Sc2cnc3ccccc3n2)cc1 | -11.7 | 3.6 | -5.3 | -0.4 | 13.1 | 66.3*
O=C(C=Cc1ccccc1Cl)c1ccccc1 | -3.4 | 5.8 | 3.7 | -37.2 | -4.6 | 39.9
NNC(=O)c1cc(-c2ccco2)[nH]n1 | -2.4 | -2.6 | 0.9 | 1.2 | -1.8 | .
COC(=O)c1ccc(COC(=O)c2ccc(C)c(S(=O)(=O)N3CCCCC3)c2)cc1 | -1.5 | 0.9 | -4.2 | 1.7 | -21.4 | 42.7*
CC(Cc1ccc(O)c(O)c1)C(C)Cc1ccc(O)c(O)c1 (centres undefined) | . | . | . | 24.4* | . | .
CCCN1C[C@@H](C)[C@@H](OC)CN(C)C(=O)c2cc(NC(=O)COC)ccc2OC[C@@H]1C | . | . | . | . | . | -1.1
CN(C)C(=O)C[C@@H]1CC[C@@H](NC(=O)Nc2cccc(F)c2)[C@H](CO)O1 | . | . | . | . | . | 4.9
CN=C1S/C(=C\c2ccc(N3CCOCC3)c(F)c2)C(=O)N1C | -0.3 | 3.8 | 10.0 | -0.3 | 7.4 | 70.8*
CCOC(=O)Nc1ccc2c(COC(=O)CN(C)S(=O)(=O)c3ccc(C)cc3)cc(=O)oc2c1 | 18.4 | 0.2 | -1.9 | 2.4 | 7.0 | 1.7
